Data: the supplement of paper PMC6555819

Tests used:
Experiment in all cases: PBM binding z-score (relative to random genomic background probes); higher = stronger binding; sequences stand for … in GC…GCGATTGACAGCGTAGAATGAAGG
[1] = tested on: FXR:RXRa (NR concentration 270 nM, RXRa partner concentration 90 nM)
Summary of the method: (§1)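 The probes on custom Agilent 4×180K protein-binding microarrays were double-stranded, with 34-nt variable regions bearing direct-repeat seeds, single-nucleotide variants, half-site ablations and random human genomic background sequences. Incubation lasted 1 h with ligand-free nuclear receptor dimers in PBS pH 7.4, 2% milk, 0.02% Triton X-100, 1 mM DTT, 0.2 mg/mL BSA and 0.4 mg/ml salmon testes DNA. Antibodies against each partner (one per run) detected bound dimers, and fluorescence scans were regression-normalized. Binding z-scores take the random background probes as reference.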

[2] = tested on: LXRa:RXRa (NR concentration 270 nM, RXRa partner concentration 90 nM)
Summary of the method: as §1

[3] = tested on: LXRa homodimer (NR concentration 270 nM)
Summary of the method: as §1

[4] = tested on: LXRb:RXRa (NR concentration 270 nM, RXRa partner concentration 90 nM)
Summary of the method: as §1

[5] = tested on: LXRb homodimer (NR concentration 270 nM)
Summary of the method: as §1

[6] = tested on: PPARa:RXRa (NR concentration 270 nM, RXRa partner concentration 90 nM)
Summary of the method: as §1

[7] = tested on: PPARg:RXRa (NR concentration 180 nM, RXRa partner concentration 90 nM)
Summary of the method: as §1

[8] = tested on: PPARg:RXRa 270nM:90nM, anti-RXR (NR concentration 270 nM, RXRa partner concentration 90 nM)
Summary of the method: as §1

[9] = tested on: PPARg:RXRa 30nM:10nM, anti-RXR (NR concentration 30 nM, RXRa partner concentration 10 nM)
Summary of the method: as §1

[10] = tested on: PPARg:RXRa 90nM:30nM, anti-RXR (NR concentration 90 nM, RXRa partner concentration 30 nM)
Summary of the method: as §1

[11] = tested on: PPARg:RXRa DBDmut IVT, anti-RXR (DBD mutation: RXRa K156A/R161A, NR concentration 270 nM, RXRa partner concentration 90 nM)
Summary of the method: as §1

[12] = tested on: PPARg:RXRa IVT, anti-PPARg (NR concentration 270 nM, RXRa partner concentration 90 nM)
Summary of the method: as §1

[13] = tested on: PPARg DBDmut:RXRa IVT, anti-PPARg (DBD mutation: PPARg1 K132A/R137A, NR concentration 270 nM, RXRa partner concentration 90 nM)
Summary of the method: as §1

[14] = tested on: PPARg DBDmut IVT, anti-PPARg (DBD mutation: PPARg1 K132A/R137A, NR concentration 270 nM)
Summary of the method: as §1

[15] = tested on: PPARg homodimer (NR concentration 180 nM)
Summary of the method: as §1

[16] = tested on: PXR:RXRa (NR concentration 270 nM, RXRa partner concentration 90 nM)
Summary of the method: as §1

[17] = tested on: PXR homodimer (NR concentration 270 nM)
Summary of the method: as §1

[18] = tested on: RARa:RXR (NR concentration 270 nM, RXRa partner concentration 90 nM)
Summary of the method: as §1

[19] = tested on: RARa homodimer (NR concentration 270 nM)
Summary of the method: as §1

[20] = tested on: RARb:RXRa (NR concentration 270 nM, RXRa partner concentration 90 nM)
Summary of the method: as §1

Row | Sequence | PBM binding z-score [1] | PBM binding z-score [2] | PBM binding z-score [3] | PBM binding z-score [4] | PBM binding z-score [5] | PBM binding z-score [6] | PBM binding z-score [7] | PBM binding z-score [8] | PBM binding z-score [9] | PBM binding z-score [10] | PBM binding z-score [11] | PBM binding z-score [12] | PBM binding z-score [13] | PBM binding z-score [14] | PBM binding z-score [15] | PBM binding z-score [16] | PBM binding z-score [17] | PBM binding z-score [18] | PBM binding z-score [19] | PBM binding z-score [20]
1 | TTACCAAGGTGAAAGGTGGTTGATGCACGCCTTG | 0.879 | 0.449 | -0.508 | 0.171 | -0.366 | 2.81 | 4.38 | 5.35 | 3.06 | 4.85 | 3.12 | 3.55 | -0.573 | -0.258 | 0.847 | 0.419 | -0.541 | 1.35 | 0.211 | 1.5
2 | CGAACTGGGTCATCCAGGACAGTGAATACATTGA | 3.3 | 1.9 | 0.0995 | 1.9 | -0.478 | 4.92 | 7.51 | 5.92 | 3.5 | 5.51 | 7.33 | 8.01 | 5.1 | 4.27 | 2.15 | 2.01 | 0.0976 | 3.11 | 0.785 | 3.21
3 | CGTCCAAGGTCAGAGAGGTCAGAGAATGCCGAGT | 6.45 | 5.34 | 3.4 | 4.53 | 0.508 | 5.1 | 3.75 | 4.28 | 1.33 | 3 | 2.84 | 3.53 | 0.0352 | -0.116 | 4.06 | 6.31 | 11.8 | 5.66 | 1.75 | 5.18
4 | GCGACTGGGACATCAGCAGGTTACCATAACTTAA | -0.41 | -0.456 | -0.462 | -0.188 | -0.768 | 0.248 | 0.495 | -0.264 | -0.28 | -0.281 | 1.95 | 1.18 | -0.236 | -1.24 | -0.146 | -0.226 | -0.651 | -0.109 | -0.694 | 0.0627
5 | ACTCGGAGGACAAAGGTCAGAGCCACGCCAGTGA | 4.39 | 4.56 | 1.53 | 3.52 | 0.161 | 5.36 | 8.4 | 7.54 | 6.19 | 8.08 | 0.449 | 3.88 | 0.243 | 0.0578 | 3.83 | 4.03 | 0.202 | 5.5 | 1.68 | 4.73
6 | TCGAGTAGGTTAGGGACATTCAGAATGGCGTCGA | 0.438 | -0.314 | -0.491 | -0.146 | -0.828 | 0.561 | 0.371 | 0.659 | 1.18 | 0.799 | 1.85 | 1.17 | -0.378 | -1.4 | 0.27 | -0.0606 | -0.414 | 0.186 | -0.0818 | 0.661
7 | CCTGCCAGGTCAATGGTCAGCTAAAGCAGCTCGC | 3.36 | 2.51 | -0.047 | 1.96 | -0.196 | 3.48 | 2.59 | 3.44 | 0.524 | 2.57 | 1.49 | 2.41 | -0.936 | -1.59 | 0.763 | 1.6 | -0.223 | 1.96 | -0.54 | 3.66
